Bioassay records: PubChem, several laboratories
LMP1 NFkB inh: reduces LMP1-driven NF-kappaB luciferase signal; LMP1-induced NF-kappaB luciferase reporter cells, luminescence; actives 0.69% (n = 350,000); inhibition, % at 12.5 µM; in the data active = inhibition above about 41%; inconclusive = no clear call, values can overlap the other calls;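 note: 0% = neutral control wells and 100% = reference inhibitor control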
MITF TRPM1 inh: MITF TRPM1 promoter inhibition in SK-MEL-5 cells; SK-MEL-5 TRPM1 promoter luciferase, 24 h; inhibition, % at 12.5 µM; actives 0.83% (n = 330,000);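 active = mean inhibition across replicates of 60% or more, whatever share of single replicates reaches that level; inconclusive = some that reach 60%, reason not given; inactive = mean inhibition across replicates below 60%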
KKLEB cytotox: CF airway cell cytotoxicity counter-screen | KKLEB CF airway cells viability, ATPlite luminescence, overnight; active compounds read low; cells stimulated with P. aeruginosa culture filtrate | activity change (cytotoxicity), % at 5 µM | actives 0.36% (n = 360,000) | AID 602141;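 active = corrected activity change at or below -50% at 5 µM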
CF NFkB block: inhibitors of cystic fibrosis induced NF-kB; KKLEB NF-kB-GFP reporter, PAF-induced, GFP fluorescence overnight; inhibition, % at 5 µM; actives 0.86% (n = 360,000); AID 588850;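 active = at least 50% inhibition at 5 µM, scaled per plate between neutral and stimulator controls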;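 note: PAF is a Pseudomonas aeruginosa culture filtrate used as stimulus; plate controls were PAF-stimulated DMSO wells for no effect and unstimulated DMSO wells for full effect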
HIF-2a block: inhibitors of HIF-2a | 786-0 RCC cells HIF-2a reporter, luciferase luminescence, overnight | inhibition, % at 18.8 µM | actives 0.72% (n = 360,000) | AID 624352;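 active = inhibition of the luminescence signal of 40% or more relative to plate controls, in a single-dose primary screen at 18.75 µM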
Peg3 promoter: reduces Peg3 promoter-driven luciferase expression in HeLa; HeLa PEG-Prom luciferase reporter, luminescence, overnight; inhibition, % at 20 µM; AID 588405; actives 1.7% (n = 360,000);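 active = inhibition of at least 50% at 20 µM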
Mdm2-MdmX confirm: confirmation of inhibitors of human Mdm2/MdmX interaction, set 2 | inhibition, % at 8 µM | AID 504601 | actives 99% (n = 740) | SaOS-2 split-luciferase Mdm2/MdmX complementation, luminescence | shares compounds with HIF-2a block;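 active = mean inhibition of the luminescence signal across two replicates at or above 26 percent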
Target sequence (O15151 whole entry, looked up): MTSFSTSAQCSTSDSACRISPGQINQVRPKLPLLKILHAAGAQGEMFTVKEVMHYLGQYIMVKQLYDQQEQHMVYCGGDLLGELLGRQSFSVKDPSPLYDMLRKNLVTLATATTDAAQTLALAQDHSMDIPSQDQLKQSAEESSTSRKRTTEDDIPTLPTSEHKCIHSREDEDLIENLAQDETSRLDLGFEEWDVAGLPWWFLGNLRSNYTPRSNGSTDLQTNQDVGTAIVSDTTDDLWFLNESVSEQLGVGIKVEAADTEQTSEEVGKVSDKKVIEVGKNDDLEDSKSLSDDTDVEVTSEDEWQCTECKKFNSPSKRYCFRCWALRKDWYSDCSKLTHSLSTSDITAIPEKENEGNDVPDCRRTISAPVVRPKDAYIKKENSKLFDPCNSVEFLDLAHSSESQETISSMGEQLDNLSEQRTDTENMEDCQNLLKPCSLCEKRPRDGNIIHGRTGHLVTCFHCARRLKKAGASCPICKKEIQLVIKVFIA
Target sequence (Q00987 whole entry, looked up): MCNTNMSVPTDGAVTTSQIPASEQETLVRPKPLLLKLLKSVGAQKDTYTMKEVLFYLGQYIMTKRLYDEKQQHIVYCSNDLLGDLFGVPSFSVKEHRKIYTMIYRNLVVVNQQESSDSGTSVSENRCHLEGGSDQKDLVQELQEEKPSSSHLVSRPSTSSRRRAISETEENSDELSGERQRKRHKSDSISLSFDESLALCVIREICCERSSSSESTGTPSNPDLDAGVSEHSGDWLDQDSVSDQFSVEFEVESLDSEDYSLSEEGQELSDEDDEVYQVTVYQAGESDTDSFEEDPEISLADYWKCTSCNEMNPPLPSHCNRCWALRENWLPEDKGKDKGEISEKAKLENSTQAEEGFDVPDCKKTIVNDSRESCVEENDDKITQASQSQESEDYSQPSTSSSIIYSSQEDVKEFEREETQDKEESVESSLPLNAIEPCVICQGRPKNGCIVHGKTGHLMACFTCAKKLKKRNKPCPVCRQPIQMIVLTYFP
HIF-2a inh conf: confirmation of HIF-2a inhibitors; shares compounds with HIF-2a block; 786-0 RCC cells, HIF-2a luciferase reporter luminescence, overnight; inhibition, % at 18.8 µM; actives 56% (n = 1,800); AID 651580;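 active = mean inhibition across four replicates of at least 40 percent at the single tested concentration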
HIF-1a counter: counter-screen for HIF-2a inhibitors: HIF-1a inhibition in MiaPaCa-2 cells; shares compounds with HIF-2a block; actives 72% (n = 1,800); MiaPaCa-2 HIF-1a luciferase reporter, desferoxamine, overnight; inhibition, % at 18.8 µM;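 active = mean inhibition of the reporter signal across four replicates at the single tested dose of 50% or more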
Starred values were filed as active, the others as inactive; ? = inconclusive; . = no result given. Only some compounds are listed: those with a hit (about 3% of all), similar ones and a draw of the others.

SMILES	LMP1 NFkB inh	MITF TRPM1 inh	KKLEB cytotox	CF NFkB block	HIF-2a block	Peg3 promoter	HIF-2a inh conf	HIF-1a counter	others
Cc1noc(C)c1C(=O)OC(C)C(=O)c1ccc(C(C)(C)C)cc1 (configuration not stated)	-2	.	11	-16	-2	-4	.	.
CNC(=O)NC(=O)COC(=O)CCCSc1nc2ccccc2s1	9	21	9	-13	64*	10	85*	57*
CCOC(=O)COc1ccc(S(=O)(=O)NCCC2=CCCCC2)cc1	-9	-7	0	10	54*	11	7	-1
Cc1c(CCC(=O)NCCC(=O)O)c(=O)oc2c(C)c3oc4c(c3cc12)CCCC4	5	9	4	5	56*	-38	65*	37
COc1cccc(OCCSc2nnc3sc4ccccc4n23)c1	-4	-51	-6	14	-144	-140	.	.
COc1ccc(/C=N/Nc2nccnc2Cl)c(OC)c1	-19	-84	3	-3	-212	-175	.	.
Cc1ccc(CCNC(=O)c2ccc(NC3=NC4CS(=O)(=O)CC4S3)cc2)cc1 (configuration not stated)	-5	1	-18	13	1	10	.	.
COc1ccccc1N(CC(=O)N1CCCCC1C)S(=O)(=O)c1ccc(Cl)cc1 (configuration not stated)	9	.	4	-19	3	1	.	.
CCS(=O)(=O)c1ncc(Cl)c(C(=O)Nc2ccc(S(=O)(=O)N(C)c3ccccc3)cc2)n1	57*	98*	-97*	82*	95*	102*	99*	99*	Mdm2-MdmX confirm=103*
COc1ccc(C(=O)N2C=Cc3ccccc3C2C(N)=O)cc1 (configuration not stated)	-11	.	-12	9	14	17	.	.
COc1ccc2c(c1)C1(Nc3ccccc3-c3nc4ccccc4n31)C(=O)N2C (configuration not stated)	-14	1	3	-2	14	0	.	.	Mdm2-MdmX confirm=94*
CCOc1ccc(/C=N/N2C(=O)C(CC(=O)Nc3ccc(F)cc3F)SC2=NC)cc1OC (configuration not stated)	12	41	3	10	49*	14	-4	-6
COC(=O)[C@]12CCCCC=C1N(CCc1ccc(OC)c(OC)c1)C(=O)[C@H](CC(=O)N1CCN(C(=O)C3CC3)CC1)C2	.	.	.	.	9	.	.	.
O=C(NCCc1ccccc1)C(=O)NCC1CCCN1S(=O)(=O)c1ccccc1 (configuration not stated)	-10	27	-18	25	3	40	.	.
CCC(Sc1nc2n[nH]c(C)c2c(=N)n1-c1ccc(C)c(Cl)c1)C(=O)N1CCOCC1 (configuration not stated)	-12	-10	-16	9	41*	36	10	70*
CCn1c(CC(=O)Nc2ccccc2F)nnc1SCC(=O)NC1=NCCS1	16	.	-6	8	7	-7	.	.
C[C@H]1CCCCO[C@@H](CN(C)C(=O)NC2CCCCC2)[C@@H](C)CN([C@@H](C)CO)C(=O)c2cc(NC(=O)Cc3ccccc3)ccc2O1	2	.	-2	29	-4	18	.	.
CCOC(=O)Cc1ccc(NC(=O)c2ccc(C(C)(C)C)cc2)cc1	5	6	-10	8	90*	-45	97*	77*
COc1ccc(NC(=O)C[C@H]2C(=O)N(c3ccc(OC)cc3)C[C@@H]2C)cc1	0	.	6	5	2	-1	.	.
COc1ccc(/C=C/c2nc3ccccc3c(=O)o2)cc1	51*	2	-16	25	43*	38	18	89*
Cc1sc2ncnc(Nc3ccc(N4CCOCC4)cc3)c2c1-c1ccccc1	1	4	-14	24	45*	29	24	79*
CCN1C[C@@H]2[C@@H]3C(=O)N(C)C(=O)[C@@H]3[C@](CC)(C1=O)N2C(=O)c1ccc(C)cc1	3	-5	17	7	10	12	.	.
COc1ccc(C(=O)ON=C(C)c2nccs2)cc1	.	.	7	-39	-36	-4	.	.
COc1cccc(CNC(=O)COC(=O)c2nc(Cl)c(Cl)c(Cl)c2Cl)c1	-7	33	-16	30	58*	90*	32	9
COc1ccc(-c2sc3ccccc3c2-c2ccc(OC)cc2F)cc1	.	.	.	.	-39	.	.	.
SMILES	LMP1 NFkB inh	MITF TRPM1 inh	KKLEB cytotox	CF NFkB block	HIF-2a block	Peg3 promoter	HIF-2a inh conf	HIF-1a counter	others
CCOC(=O)c1sc(NC(=O)c2cc(-c3ccccc3)nc3ccccc23)c(C#N)c1C	25	23	-28	38	3	29	.	.	Mdm2-MdmX confirm=98*
COc1cc(/C=C/C(=O)c2ccc(C)c([N+](=O)[O-])c2)cc(OC)c1O	15	8	-39	43	47*	63*	21	36
Cc1ncc([N+](=O)[O-])n1CC(=O)Nc1ccccc1Cl	5	.	-6	2	7	17	.	.
CCCC(=O)NC(c1ccccc1OC)c1ccc2cccnc2c1O (configuration not stated)	71*	81*	0	6	25	58*	.	.	Mdm2-MdmX confirm=87*
Cc1ccc(S(=O)(=O)Nc2ccc3c4c(cccc24)CC3)c(C)c1	-1	13	-3	15	11	29	.	.
Cc1nn(-c2ccccc2Cl)c(Cl)c1/C=N/Nc1cccc(C(=O)O)c1	69*	69*	-16	1	58*	-38	52*	-99
CCN(CC)S(=O)(=O)c1ccc(N/N=C/c2ccc(O)cc2O)nc1	57*	50	4	-1	2	42	.	.	Mdm2-MdmX confirm=87*
CC(C)(C)CC(C)(C)n1nnnc1N	-13	-10	-10	-10	1	-6	.	.
O=S(=O)(NCC[C@@H]1CC[C@H](NS(=O)(=O)c2cccc(F)c2)[C@@H](CO)O1)c1cccc(F)c1	.	.	.	.	1	.	.	.
CN(C)CCNC(=O)c1cc2c(s1)-c1ccc(Cl)cc1SC2	3	100*	-45	47	-50	110*	.	.	Mdm2-MdmX confirm=103*
COC(=O)C1Cc2c([nH]c3ccccc23)C2CCC(=O)N12 (configuration not stated)	1	.	-9	4	-4	1	.	.
C=C1CCc2c([nH]c3ccc(OCC(C)C)cc23)C1=O	9	58	-21	29	96*	103*	-6	67*
